DT40 TDP1 CPT – growth inhibition of DT40 Tdp1-/-;hTDP1 cells with camptothecin (screen for TDP1 inhibitors); hit rate 12% among 420,000; Potency, µM (top dose mostly 46.2 µM), for the others: at the top dose activity change, negative = growth inhibition, most hits filed as inhibitors; chicken DT40 Tdp1-/-;hTDP1 cells + 20 nM CPT, ATP luminescence, 48 h; also: % is scaled to controls: 0 for no effect and ±100 for the full control effect; nearly all actives have a fitted effect of over 55% in size
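Cell growth measured by CellTiter-Glo luminescence after a minimum 48 h, 37 C compound exposure with 20 nM CPT in Tdp1-knockout DT40 cells stably expressing hTDP1, seeded 400/well; qHTS titration format.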
TGFb inhibitor – TGF-b pathway inhibition. HepG2 CAGA-GFP TGF-b/SMAD3 reporter, GFP fluorescence, 18 h; TGF-beta stimulated, 500 pg/mL final. Potency, µM (doses to about 46.1 µM), for inactives: at the top dose activity, negative = inhibition, usual class: inhibitors. hit rate 1.2% among 410,000. AID 588855; also: % is scaled to controls: 0 for no effect and ±100 for the full control effect; nearly all actives have a fitted effect of over 65% in size
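Per well, imaged GFP fluorescence of HEPG2 CAGA-GFP cells gives the signal; cells get compound, then TGF-beta (500 pg/mL final), 18 h at 37 degrees C; %Activity versus -TGF-beta and +DMSO controls.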
TDP1 cell noCPT – qHTS for Inhibitors of human tyrosyl-DNA phosphodiesterase 1 (TDP1): qHTS in cells in absence of CPT. DT40 Tdp1-/- hTDP1 cells, no CPT, ATP luminescence, 48 h. Potency, µM (series often up to 46.2 µM), without a hit: at the highest dose activity change, negative = growth inhibition, actives largely listed as inhibitors. hit rate 15% among 420,000. AID 686978, 2013; also: % is scaled to controls: 0 for no effect and ±100 for the full control effect; nearly all actives have a fitted effect of over 55% in size
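Seeded 400 DT40-hTDP1 cells/well (vehicle DMSO, no 20 nM CPT); pinned compounds; ≥48 hr at 37 °C; CellTiter-Glo luminescence as viability measure.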
ATXN2 expr inh – ATXN2 expression inhibition. HEK-293 ATXN2-luciferase reporter, luminescence, 24 h. Potency, µM (highest dose often 57 µM), inactives show top-dose activity change, negative = inhibition, actives largely listed as inhibitors. hit rate 0.72% among 360,000; also: % is scaled to controls: 0 for no effect and ±100 for the full control effect; nearly all actives have a fitted effect of over 55% in size
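qHTS (up to 57 uM final) was run with 24 h compound exposure of reporter cells at 37 °C. Each well was multiplexed: SteadyGlo luminescence measured ATXN2-luciferase expression after a fluorogenic Gly-Phe-AFC viability readout (25 uM final).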
HepG2 tox – kills HepG2 cells in TGF-b inhibitor counter-screen | AID 588856 | HepG2 CAGA-GFP viability, ATP luminescence, 18 h | hit rate 0.76% among 410,000 | Potency, µM (titrated, usually from 46.1 µM), inactives show at the highest dose activity change, negative = cytotoxicity, usual class: cytotoxic
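HepG2 CAGA-GFP cells (1000/well, DMEM with 1% FBS) received compound, then TGF-beta at 500 pg/mL final, and were incubated 18 hours at 37 degrees C. Viability was read by CellTiter-Glo luminescence. Media-only wells were set as complete cell-killing and DMSO as no toxicity.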
S2 tox – viability counter-screen for ATXN expression inhibitors; S2 cells (HEK-293 line with an ATXN2-luciferase reporter) viability, CellTiter-Fluor protease fluorescence, 24 h; Potency, µM (series often up to 56.7 µM), actives largely listed as cytotoxic; hit rate 0.49% among 400,000; also: nearly all actives have a fitted effect of over 40% in size
Starred values were filed as active, the others as inactive; i = inactive; u = inconclusive; x = no result shown; [ ] = another dose, or the depositor's remark. Compounds with a hit are over-represented: about 17% of the library has one in this group of screens. Calls follow the shape of the dose curve; as a rule, active = well fitted curve in the direction sought with a large enough effect; inconclusive = small, poorly fitted or top-dose-only effect, or another doubt; inactive = no such curve, though single readings can be large; an effect the other way counts as inactive or inconclusive. Potency is read from the fitted curve at half-maximal effect.

SMILES	DT40 TDP1 CPT	TGFb inhibitor	TDP1 cell noCPT	ATXN2 expr inh	HepG2 tox	S2 tox
COc1ccc(-c2nc3ccc(C)cn3c2Cc2ccsc2)cc1OC	8.2µM*	u	7.3µM*	-21%	-26%	u
CC(CCN1C(Nc2ccccc2)=NC[C@@H]1C)c1ccccc1 (stereo partly specified)	23µM*	10%	12µM*	-3%	2%	i
CC(C)C[C@H]1CNC(=S)N1CC1CCCN1C[C@H](Cc1ccc(O)cc1)N1C[C@H](Cc2ccccc2)N(CC2CCCCC2)C1=S (stereo partly specified)	5.8µM*	u	5.8µM*	-27%	-2%	u
CN(C)CCn1c2ccccc2c2nc3ccc([N+](=O)[O-])cc3cc21	2.1µM*	u	2.9µM*	3.2µM*	-6%	i
CN(CC(=O)NCc1ccc(F)cc1)S(=O)(=O)c1ccc2[nH]c3c(c2c1)CCCC3	21µM*	-2%	18µM*	u	-3%	u
CC1CCCC(C)N1C(=O)Cn1c(=O)sc2ccccc21 (stereo unspecified)	10%	1%	-14%	7%	0%	i
O=C(c1cc(COc2cccc(C(F)(F)F)c2)on1)N1CCC(Oc2cccnc2)CC1	15µM*	u	12µM*	-25%	-25%	i
CN(C)c1ccc(CNC(=O)c2cccn2-c2nnc(N3CCCCC3)s2)cc1	18µM*	-23%	16µM*	-16%	-5%	i
O=c1c(CCc2ccccc2)nc2cnc(N3CCOCC3)nc2n1-c1ccccc1	-15%	x	21%	x	x	x
COc1cccc(C=NNC(=O)C(C)SC(C)C(=O)NN=Cc2cccc(OC)c2)c1 (stereo unspecified)	-2%	1%	u	-11%	3%	i
O=C(O)c1cccc(-c2nc3ccccc3[nH]2)c1	-5%	-8%	-20%	14µM*	-17%	i
O=C(CN(C(=O)CNS(=O)(=O)c1ccc(F)cc1)c1ccccc1F)NCc1ccco1	11%	-1%	-19%	-15%	1%	i
O=C(c1ccco1)N1CCN(C(=O)c2ccc(-c3ccc(Cl)cc3)o2)CC1	18µM*	u	u	-30%	-20%	u
O=C(NC1CCCCC1)C(c1ccccn1)N(C(=O)Cc1cccs1)c1ccc(Cl)cc1 (stereo unspecified)	29µM*	-5%	u	-14%	-16%	i
COc1cccc(/C=N/n2c(COc3ccccc3)n[nH]c2=S)c1OC	-7%	5%	-27%	x	-11%	i
COc1cc2c(NC3CCN(C)CC3)nc(N3CCCN(C)CC3)nc2cc1OCC1CCNCC1	-4%	-16%	-14%	x	0%	x
Cc1cc(N(C)Cc2ccccc2)nc2cc(O)ccc12	7%	-3%	u	28%	2%	x
Cc1cccc(Cc2cnc(NC(=O)CN3C(=O)/C(=C/c4ccccc4)SC3=S)s2)c1	4%	-30%	-4%	5%	-6%	i
CCCCN1C(Nc2ccccc2)=NC[C@@H]1CC(C)C	u	-10%	u	-12%	1%	i
CCCCNC(=S)N(C)/N=C/c1ccc(OCc2ccc(C(=O)OC)cc2)c(OC)c1	u	-23%	15µM*	8%	-4%	i
CCOc1ccccc1-n1nnnc1SCC(=O)NCC1(N2CCOCC2)CCCCC1	u	-20%	u	-15%	-28%	u
CC(C)NC(=O)N1CC[C@@]2(CCCN(C(=O)c3cc(C(F)(F)F)cc(C(F)(F)F)c3)C2)C1	7%	x	-25%	x	x	x
N#CC(C#N)=CC1=C2OC(c3ccccc3)=CC(c3ccccc3)=C2CCC1	26µM*	23%	13µM*	-14%	-1%	i
CN=C(NC#N)NCCSC[C@H]1N=CN=C1C	x	x	x	x	x	i
Cc1ccc(Cc2c(C)nc3nc(SCC(=O)NCc4ccco4)nn3c2C)cc1	3.3µM*	-11%	4.6µM*	-6%	-1%	u
SMILES	DT40 TDP1 CPT	TGFb inhibitor	TDP1 cell noCPT	ATXN2 expr inh	HepG2 tox	S2 tox
Ic1ccc(Nc2nc(NCCN3CCOCC3)nc(N3CCCC3)n2)cc1	11µM*	u	11µM*	x	-29%	x
COc1cc(/C=C2\SC(=S)N(CCC(=O)N3CCN(C)CC3)C2=O)cc(OC)c1OC	u	-12%	15µM*	0%	-13%	u
CCc1ccc(S(=O)(=O)NCc2cn3cccc(C)c3n2)s1	18µM*	10%	16µM*	-4%	2%	i
CCc1ccc(S(=O)(=O)c2cn(C)c3ccc(C)cc3c2=O)cc1	-27%	13%	-26%	-6%	-1%	i
COc1cc(OC)c(-c2c3cc(O)c(=O)cc-3oc3cc(O)c(O)cc23)cc1OC	u	u	u	-31%	-10%	13µM*
COc1ccc2noc3c2c1C(=O)c1ccccc1-3	15µM*	-10%	18µM*	x	-106%	x
COc1ccccc1NC(=O)CN1CCC(n2c(C)nc3cc(F)ccc32)CC1	u	-1%	23µM*	5%	-8%	i
OC(CN1CCOCC1)c1ccc(F)cc1 (stereo unspecified)	5%	2%	-6%	x	1%	i
CCOC(=O)c1ccc(NC(=O)c2nc[nH]c2C(=O)NCCCNC(=O)c2[nH]cnc2C(=O)Nc2ccc(C(=O)OCC)cc2)cc1	0%	u	-11%	6%	-4%	i
CC(C)c1ccc(NC(=O)c2ccc(NC3=NC4CS(=O)(=O)CC4S3)cc2)cc1 (stereo unspecified)	2%	-1%	25%	3%	4%	i
COc1ccc(-c2csc(NC(=O)c3ccoc3C)n2)cc1	-26%	u	12µM*	16%	0%	i
COC(=O)C1=C(O)/C(=C\c2ccc(CNC(=O)C(=O)Nc3ccc(C)cc3)o2)N=C1C	u	-29%	u	-12%	-8%	i
COc1cc2c(cc1OC)C(CNC(=O)C=Cc1ccccc1)C2 (stereo unspecified)	-21%	5%	u	x	-12%	i
Cc1c(CCC(=O)NCc2cccc(Cl)c2)c(=O)oc2c(C)c(O)ccc12	-2%	-2%	-15%	-10%	-23%	u

Screening data: PubChem BioAssay, National Center for Advancing Translational Sciences (NCATS)
